Where “and” joins values, the source holds several entries; their conditions need not be identical. Identical values can stand only once. Among all 5,500 compounds or so, about 2,000 (36%) were called active. Not shown: some 18% with an inconclusive outcome. Rule as the data show it: active = normalized growth mostly below about 0.91 (no sharp cut-off); inconclusive = no clear call, values can overlap the other calls; inactive = mostly above about 0.92. The list shows a part of the results.
Experiment: chemical genetic growth profiling, strain panel (AID 1159580);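 also: tested at 20 µM; growth read once vehicle control cultures reached saturation at 30 °C; 1 = growth at the plate median or of vehicle wells; lower values mean less growth of the strain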
Conditions: S. cerevisiae deletion strains, growth OD

Measured: normalized growth

NCCc1cnc[nH]1
inactive: locus YAL021C, strain ccr4, hits give low values 1.01 | locus YAL026C, strain drs2, hits give low values 1.01 | locus YAL030W, strain snc1, hits give low values 1.01 | locus YAL040C, strain CLN3, hits give low values 0.978 | locus YBL061C, strain skt5, hits give low values 1.02 | locus YBR009C, strain hhf1, hits give low values 1 | locus YBR021W, strain FUR4, hits give low values 1 | locus YBR023C, strain chs3, hits give low values 1.02 | locus YBR171W, strain sec66, hits give low values 1.03 | locus YBR229C, strain ROT2, hits give low values 1.01 | locus YBR231C, strain swc5, hits give low values 0.976 | locus YBR279W, strain paf1, hits give low values 1.02 | locus YCL011C, strain gbp2, hits give low values 1.03 | locus YCL016C, strain dcc1, hits give low values 1.01 | locus YCL029C, strain bik1, hits give low values 1.01 | locus YCL061C, strain MRC1, hits give low values 1.02 | locus YCL069W, strain vba3, hits give low values 1.01 | locus YCR088W, strain abp1, hits give low values 1.01 | locus YDL005C, strain med2, hits give low values 1.02 | locus YDL035C, strain GPR1, hits give low values 0.988 | locus YDL040C, strain nat1, hits give low values 1.02 | locus YDL074C, strain BRE1, hits give low values 1 | locus YDL101C, strain DUN1, hits give low values 1.01 | locus YDL185W, strain tfp1, hits give low values 1.02 | locus YDL192W, strain arf1, hits give low values 1.03 | locus YDR001C, strain nth1, hits give low values 1.01 | locus YDR069C, strain doa4, hits give low values 0.993 | locus YDR101C, strain arx1, hits give low values 0.997 | locus YDR137W, strain rgp1, hits give low values 1.03 | locus YDR159W, strain sac3, hits give low values 0.995 | locus YDR162C, strain NBP2, hits give low values 0.998 | locus YDR195W, strain ref2 0.994 | locus YDR297W, strain sur2, hits give low values 1.04 | locus YDR318W, strain mcm21, hits give low values 1.02 | locus YDR334W, strain swr1, hits give low values 1.02 | locus YDR335W, strain msn5, hits give low values 1.02 | locus YDR363W, strain ESC2, hits give low values 0.998 | locus YDR388W, hits give low values 1.01 | locus YDR392W, strain spt3, hits give low values 1 | locus YDR502C, strain sam2, hits give low values 1.01 | locus YEL003W, strain gim4, hits give low values 1.03 | locus YEL037C, strain rad23, hits give low values 1.02 | locus YEL061C, strain CIN8 (second series), hits give low values 1.02 | locus YEL061C, strain CIN8, hits give low values 0.995 | locus YER002W, strain NOP16, hits give low values 0.994 | locus YER015W, strain faa2, hits give low values 1.01 | locus YER016W, strain bim1, hits give low values 1 | locus YER110C, hits give low values 1.02 | locus YER111C, strain swi4, hits give low values 1.02 | locus YER155C, strain BEM2 (second series), hits give low values 1.03 | locus YER155C, strain BEM2, hits give low values 1.01 | locus YER167W, strain BCK2, hits give low values 0.989 | locus YFR010W, strain ubp6, hits give low values 1.01 | locus YGL078C, strain dbp3, hits give low values 1.02 | locus YGL086W, strain mad1, hits give low values 1 | locus YGL167C, strain pmr1, hits give low values 1.01 | locus YGL173C, strain kem1, hits give low values 1 | locus YGL227W, strain vid30, hits give low values 1.01 | locus YGL240W, strain doc1, hits give low values 1.01 | locus YGL248W, strain PDE1, hits give low values 1.01 | locus YGL253W, strain hxk2, hits give low values 1.01 | locus YGR078C, strain PAC10, hits give low values 1 and 0.997 | locus YGR135W, strain pre9, hits give low values 1.02 | locus YGR252W, strain gcn5, hits give low values 1.04 | locus YHR013C, strain ard1, hits give low values 1.06 | locus YHR027C, strain rpn1, hits give low values 1.01 | locus YHR030C, strain SLT2, hits give low values 0.985 and 1 | locus YHR079C, strain IRE1 (second series), hits give low values 1.01 | locus YHR079C, strain IRE1, hits give low values 1.03 | locus YHR094C, strain hxt1, hits give low values 1.01 | locus YHR129C, strain ARP1, hits give low values 1.01 | locus YHR142W, strain chs7, hits give low values 1.01 | locus YHR200W, strain rpn10, hits give low values 1.02 | locus YIL066C, strain RNR3, hits give low values 1.01 | locus YIL073C, strain SPO22, hits give low values 1.03 | locus YIL125W, strain kgd1, hits give low values 1.02 | locus YIR030C, strain dcg1, hits give low values 1.01 | locus YJL092W, strain hpr5, hits give low values 1.02 | locus YJL095W, strain BCK1 (second series), hits give low values 1.02 | locus YJL095W, strain BCK1, hits give low values 1.01 and 0.999 | locus YJL115W, strain asf1, hits give low values 1.02 | locus YJL129C, strain trk1, hits give low values 1.03 | locus YJL134W, strain LCB3, hits give low values 0.995 | locus YJL154C, strain vps35, hits give low values 1.03 | locus YJL164C, strain tpk1, hits give low values 1.02 | locus YJL166W, strain qcr8, hits give low values 1.03 | locus YJL168C, strain set2, hits give low values 1.01 | locus YJL187C, strain SWE1 (second series), hits give low values 1 | locus YJL187C, strain SWE1, hits give low values 1.01 | locus YJR043C, strain POL32, hits give low values 1
